Assay outcomes from PubChem BioAssay.
GCN5L2 inh = blocks human GCN5L2 histone acetyltransferase. actives 0.21% (n = 390,000). Potency, µM (titrated, usually from 58.9 µM), inactives show top-dose activity change, negative = inhibition, usual class: inhibitors. AID 504327. GCN5L2 HAT assay, ThioGlo1 CoA-SH fluorescence. Q92830; note: potency is the fitted concentration of half-maximal effect
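qHTS, 1536-well. 20nM enzyme, pH 7.5 HEPES/EDTA/Tween-20 buffer; 15 min compound preinc., RT. Start: 75uM H3(1-25), 70uM AcCoA, 50uM ThioGlo1. Read Ex340/Em540 at t=0 (autofluorescence flag) and t=20 min.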
BLM helicase inh = inhibitors of human Bloom syndrome helicase BLM. P54132. recombinant BLM DNA unwinding, fluorescence dequenching. Potency, µM (series often up to 56.1 µM), inactives show top-dose activity change, negative = inhibition, most hits filed as inhibitors. actives 0.2% (n = 350,000). AID 2528;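 note: potency is the fitted concentration of half-maximal effect; plate controls were vehicle for no effect and no enzyme for full effect; nearly all actives have a fitted effect of over 35% in size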
RECQ1 helicase = RECQ1 (human) helicase inhibition; P46063; RECQ1 DNA unwinding, red fluorescence kinetic read; Potency, µM (doses to about 57.3 µM), inactives show at the highest dose activity, negative = inhibition, actives largely listed as inhibitors; actives 0.54% (n = 240,000); AID 2549;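 note: potency is the fitted concentration of half-maximal effect; plate controls were vehicle for no effect and no enzyme for full effect; nearly all actives have a fitted effect of over 30% in size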
Target sequence (P46063 whole entry, looked up): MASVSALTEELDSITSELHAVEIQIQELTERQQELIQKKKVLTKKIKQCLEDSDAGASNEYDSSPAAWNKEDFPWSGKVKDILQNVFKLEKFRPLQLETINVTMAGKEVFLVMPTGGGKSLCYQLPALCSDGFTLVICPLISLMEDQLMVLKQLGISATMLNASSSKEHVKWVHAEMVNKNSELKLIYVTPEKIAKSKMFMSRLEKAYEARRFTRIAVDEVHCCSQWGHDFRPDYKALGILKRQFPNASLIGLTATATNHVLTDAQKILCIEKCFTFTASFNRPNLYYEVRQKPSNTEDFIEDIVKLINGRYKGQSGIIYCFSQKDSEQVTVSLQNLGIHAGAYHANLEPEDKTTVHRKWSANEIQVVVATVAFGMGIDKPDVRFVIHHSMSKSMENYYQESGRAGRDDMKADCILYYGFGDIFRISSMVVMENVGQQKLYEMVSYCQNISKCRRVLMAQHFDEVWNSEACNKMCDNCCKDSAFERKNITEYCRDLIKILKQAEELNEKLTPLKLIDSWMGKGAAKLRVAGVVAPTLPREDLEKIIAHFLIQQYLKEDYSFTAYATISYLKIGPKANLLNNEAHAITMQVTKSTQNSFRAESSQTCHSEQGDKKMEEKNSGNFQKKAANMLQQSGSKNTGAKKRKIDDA
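50 nM RECQ1T1 preincubated 15 min with compound in Tris pH 8.0 buffer with MgCl2, DTT, Tween-20 and 2.5 ug/ml poly(dI-dC); started with 200 nM TAMRA/BHQ-2 forked duplex and 2 mM ATP. Unwinding read as fluorescence (525/598 nm), two reads 2 h apart.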
FEN1 inhibitor = blocks human flap endonuclease 1; Recombinant FEN1 flap cleavage, fluorescence, 15 min; Potency, µM (top dose mostly 114 µM), without a hit: at the top dose activity change, negative = inhibition, usual class: inhibitors; actives 0.35% (n = 390,000); note: potency is the fitted concentration of half-maximal effect; nearly all actives have a fitted effect of over 65% in size
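Potency values derive from four-parameter Hill fits of normalized qHTS data. The reaction used 10 nM FEN1 preincubated 15 min at room temperature with compound, then 50 nM DNA substrate, read at 0 and 15 min.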
PI5P4Ka inh = inhibitors of human PI5P4K alpha | max response, % | PI5P4Kalpha enzyme, ADP-Glo luminescence, 60 min; hits give low values | AID 652105 | actives 1.2% (n = 330,000); active = max response of -50% or lower; inconclusive = between -30% and -50%; inactive = -30% or higher; note: value at the top dose of about 77 µM
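PI5P4Kalpha ADP-Glo assay; 5 microM ATP final; 60 min RT reaction; HEPES pH 7.4/EGTA/CHAPS, 5% DMSO; controls lacking substrate or enzyme; luminescent end-point.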
APEX1 inh = APE1 (human) endonuclease inhibition. P27695. actives 0.35% (n = 350,000). recombinant APE1, TAMRA/BHQ-2 abasic DNA cleavage fluorescence. Potency, µM (doses to about 65.8 µM), for the others: top-dose activity change, negative = inhibition, most hits filed as inhibitors;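 note: potency is the fitted concentration of half-maximal effect; plate controls were vehicle for no effect and reference inhibitor for full effect; nearly all actives have a fitted effect of over 55% in size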
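APE1 at 0.75 nM preincubated 15 min at room temperature with compound. Reaction then started with 50 nM double-stranded THF-abasic substrate labelled with TAMRA/BHQ-2, and 525/598 nm fluorescence read kinetically. Activity taken as third-minus-first read difference, normalized to DMSO and NSC13755 controls.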
Active calls of the source: *; i = inactive; ? = inconclusive; · = no result given; ! = repeats disagree; [ ] = dose if it differs, or a comment. In the library only some 1.5% were active in any assay of this set; here they are far more common. Unless noted, calls come from the whole dose curve; as a rule, active = well fitted curve in the direction sought with a large enough effect; inconclusive = small, poorly fitted or top-dose-only effect, or another doubt; inactive = no such curve, though single readings can be large; an effect the other way counts as inactive or inconclusive. Unless noted, % is set by controls: 0 for no effect and ±100 for the full control effect.

SMILES | GCN5L2 inh | BLM helicase inh | RECQ1 helicase | FEN1 inhibitor | PI5P4Ka inh | APEX1 inh
COc1ccc(C2Nc3ccccc3C(=O)N2c2ccc(F)cc2)cc1COc1ccc(NC(C)=O)cc1 (stereo not drawn) | · | · | · | 7% | · | ·
Nc1cc(Cl)ccc1N1C(=O)CCC1=O | 1% | -4% | i | -7% | 1 | -1%
COc1ccccc1CNc1nc(NCc2cccs2)nc2ccsc12 | · | · | · | · | -29 | ·
COc1ccc(-c2ccc3c(c2)c(-c2cccs2)c(-c2cc(OC)cc(OC)c2)n3C)cc1 | 20µM* | · | · | -16% | 9 | -1%
O=C(C[n+]1ccncc1)c1ccc(Br)cc1 | · | · | · | 0% | · | ·
CC(C)CN1C(=O)c2ccc(C(=O)Nc3ccccc3C(=O)O)cc2C1=O | 1% | 0% | · | -8% | -64* | 47%
COc1cc(/C=C(\C#N)C(=O)c2c[nH]c3ccccc23)cc(OC)c1O | -7% | -8% | -14% | ? | -75* | -3%
Cc1ccc2c(c1)C1CC(C)(O2)N(c2cccc(C(=O)NC3CCN(Cc4ccccc4)CC3)c2)C(=O)N1 (stereo not drawn) | 1% | 1% | · | -12% | -6 | 24µM*
CC[C@H](C)[C@H](NC(=O)[C@H](CCC(=O)O)NC(=O)[C@H](CO)NC(=O)[C@@H](NC(=O)[C@@H](N)CO)C(C)C)C(=O)N[C@@H](CCC(N)=O)C(=O)N[C@@H](CC(C)C)C(=O)N[C@@H](CCSC)C(=O)N[C@@H](Cc1cnc[nH]1)C(=O)N[C@@H](CC(N)=O)C(=O)N[C@@H](CC(C)C)C(=O)NCC(=O)N[C@@H](CCCCN)C(=O)N[C@@H](Cc1cnc[nH]1)C(=O)N[C@@H](CC(C)C)C(=O)N[C@@H](CC(N)=O)C(=O)N[C@@H](CO)C(=O)N[C@@H](CCSC)C(=O)N[C@@H](CCC(=O)O)C(=O)N[C@@H](CCCNC(=N)N)C(=O)N[C@H](C(=O)N[C@@H](CCC(=O)O)C(=O)N[C@@H](Cc1c[nH]c2ccccc12)C(=O)N[C@@H](CC(C)C)C(=O)N[C@@H](CCCNC(=N)N)C(=O)N[C@@H](CCCCN)C(=O)N[C@@H](CCCCN)C(=O)N[C@@H](CC(C)C)C(=O)N[C@@H](CCC(N)=O)C(=O)N[C@@H](CC(=O)O)C(=O)N[C@H](C(=O)N[C@@H](Cc1cnc[nH]1)C(=O)N[C@@H](CC(N)=O)C(=O)N[C@@H](Cc1ccccc1)C(=O)N[C@H](C(=O)N[C@@H](C)C(=O)N[C@@H](CC(C)C)C(=O)NCC(=O)O)C(C)C)C(C)C)C(C)C | -21% | 5% | -15% | · | · | 15%
O=C(N/N=C/c1ccccn1)c1cc(-c2cccc3ccccc23)n[nH]1 | -11% | -6% | i | -6% | -30 | -4%
CCOc1ccc(S(=O)(=O)N(CC(=O)N/N=C/c2ccc(-c3ccc([N+](=O)[O-])cc3)o2)c2ccccc2)cc1 | ? | -18% | -24% | -19% | -67* | ?
CCOC(=O)c1c(NC(C)=O)sc2c(OCC(O)CN(CC)CC)c(Br)ccc12 (stereo not drawn) | -6% | 142% | 10% | 22µM* | 0 | ?
Cc1ccccc1N1C(S)=C(C#N)C(=O)NC1c1ccco1 (stereo not drawn) | -1% | -27% | 25µM* | -18% | -53* | 14%
N#C/C(=C/c1ccc(-c2ccc([N+](=O)[O-])cc2)o1)C(=O)Nc1nc(-c2cccs2)cs1 | · | · | · | -7% | -66* | ·
Cc1ccc(C2C(C#N)=C(N)SC(N)=C2C#N)cc1 | -3% | -5% | -5% | -5% | -85* | -5%
COc1ccccc1C(=O)O/N=C(\N)c1ccccn1 | 2% | 2% | -6% | 2% | -1 | -2%
NC(=O)C1CCN(c2nc(-c3ccccc3)cs2)CC1 | · | · | · | · | · | 2%
CC[C@H](C)[C@H](NC(=O)[C@H](Cc1ccc(O)cc1)NC(=O)[C@H](Cc1cnc[nH]1)NC(=O)[C@H](CCCNC(=N)N)NC(=O)[C@H](CC(C)C)NC(=O)[C@H](C)NC(=O)[C@H](CO)NC(=O)[C@H](Cc1ccc(O)cc1)NC(=O)[C@H](Cc1ccc(O)cc1)NC(=O)[C@H](CCCNC(=N)N)NC(=O)[C@H](C)NC(=O)[C@H](CC(C)C)NC(=O)[C@H](CC(=O)O)NC(=O)[C@H](CCC(=O)O)NC(=O)[C@H](C)NC(=O)[C@@H]1CCCN1C(=O)[C@H](C)NC(=O)[C@H](CC(=O)O)NC(=O)[C@H](CCC(=O)O)NC(=O)CNC(=O)[C@@H]1CCCN1C(=O)[C@H](CC(N)=O)NC(=O)[C@H](CC(=O)O)NC(=O)[C@@H]1CCCN1C(=O)[C@H](CCCCN)NC(=O)[C@H](CO)NC(=O)[C@@H]1CCCN1C(=O)[C@@H](N)Cc1ccc(O)cc1)C(=O)N[C@@H](CC(N)=O)C(=O)N[C@@H](CC(C)C)C(=O)N[C@H](C(=O)N[C@H](C(=O)N[C@@H](CCCNC(=N)N)C(=O)N[C@@H](CCC(N)=O)C(=O)N[C@@H](CCCNC(=N)N)C(=O)N[C@@H](Cc1ccc(O)cc1)C(N)=O)[C@@H](C)O)[C@@H](C)CC | 2% | -7% | -4% | · | · | 1%
O=[N+]([O-])c1ccccc1-c1ccc(/C=N/n2cnnc2)o1 | 38% | 1% | -1% | -15% | · | -14%
CN(C)c1ccc(-c2nccc(Nc3ccc(F)cc3)n2)cc1 | -27% | -18% | -13% | · | · | -4%
CC1=C(C(=O)OCc2ccccc2)C(c2ccccc2)NC(=O)N1CCCC(=O)O (stereo not drawn) | -2% | -1% | · | -2% | -77* | 5%
Cc1nc2c(oc3ccccc32)c(=O)o1 | -15% | -1% | 0% | 1% | · | 0%
CCOC(=O)CN1C(=O)S/C(=C\c2ccc(-c3cccc(C(=O)O)c3C)o2)C1=O | · | · | · | 5% | -17 | ·
CCCN1CNc2c(c(=O)[nH]c(=S)n2CCc2cccc(C)c2C)C1 | · | · | · | -23% | · | ·
Cn1cc(/C=C2/SC(=O)N(CC(=O)Nc3ccc4c(c3)OCO4)C2=O)c2ccccc21 | ? | -1% | -2% | -4% | · | -1%
O=S(=O)(NCCNCC=Cc1ccc(Br)cc1)c1cccc2cnccc12 | · | · | · | -20% | · | ·
